In assay [1] the target is Peroxisome proliferator-activated receptor gamma (Homo sapiens) (UniProt P37231). Put plainly: ATG_PPARg_TRANS: Attagene TRANS-FACTORIAL HepG2 Assay for human Peroxisome Proliferator-activated Receptor-gamma (PPARg) (AID 2283007). Put shortly: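 HepG2 cells transiently transfected with multiplexed GAL4-UAS reporter units and exogenous chimeric NR-Gal4 proteins; reporter mRNA quantified after 24 h compound exposure by RT-PCR, fluorescent labelling, HpaI digestion and capillary electrophoresis; gain-of-signal fitted versus DMSO baseline.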

Assay [2] addresses Nuclear receptor subfamily 1 group I member 2 (Homo sapiens) (UniProt O75469). Put plainly: ATG_PXR_TRANS: Attagene TRANS-FACTORIAL HepG2 Assay for human Pregnane X Receptor (PXR) (AID 2283008). Put shortly:
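HepG2 cells transiently transfected with GAL4-UAS reporter units and PXR-Gal4 chimera, exposed 24 h. Reporter mRNA quantified by RT-PCR, fluorescent labelling, HpaI digestion and capillary electrophoresis; gain of signal vs DMSO.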

Assay [3] deals with human RAR-related Orphan Receptor gamma (RORg), RORC (gene 6097) (UniProt P51449). Put plainly: ATG_RORg_TRANS: Attagene TRANS-FACTORIAL HepG2 Assay for human RAR-related Orphan Receptor gamma (RORg) (AID 2283011). Put shortly:
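HepG2 cells transiently transfected with GAL4-UAS reporter units and chimeric RORg-Gal4 construct; after 24 h chemical exposure, reporter mRNA measured by RT-PCR with fluorescent capillary electrophoresis, gain of signal fitted against DMSO.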

In assay [4] the target is human Thyroid Receptor alpha (THRa1), THRA (gene 7067) (UniProt P10827). Put plainly: ATG_THRa1_TRANS: Attagene TRANS-FACTORIAL HepG2 Assay for human Thyroid Receptor alpha (THRa1) (AID 2283014). Put shortly: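 HepG2 cells transiently transfected with chimeric NR-Gal4 and GAL4-UAS reporter units, dosed 24 h. Reporter mRNA quantified by RT-PCR, fluorescent labeling, HpaI digestion and capillary electrophoresis; gain-of-signal fit versus DMSO.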

Assay [5] deals with human RAR-related Orphan Receptor beta (RORb), RORB (gene 6096) (UniProt Q92753). In words: ATG_RORb_TRANS: Attagene TRANS-FACTORIAL HepG2 Assay for human RAR-related Orphan Receptor beta (RORb) (AID 2283010). Put shortly:
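In this TRANS-format test, human HepG2 cells express chimeric NR-Gal4 fusion proteins driving GAL4-UAS reporters. After 24 h dosing, reporter transcripts are measured by fluorescent RT-PCR/capillary electrophoresis, with DMSO as negative control.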

For assay [6], the target named is Retinoic acid receptor RXR-alpha (Homo sapiens) (UniProt P19793). Put plainly: ATG_RXRa_TRANS: Attagene TRANS-FACTORIAL HepG2 Assay for human Retinoid X Receptor alpha (RXRa) (AID 2283012). Put shortly: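 Cells (HepG2) carried transiently transfected GAL4-responsive reporter units. Following a 24 h chemical incubation, reporter mRNA induction was read via RT-PCR fragment analysis; DMSO served as negative control and baseline.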

For assay [7], the target named is human Retinoid X Receptor beta (RXRb), RXRB (gene 6257) (UniProt P28702). In words: ATG_RXRb_TRANS: Attagene TRANS-FACTORIAL HepG2 Assay for human Retinoid X Receptor beta (RXRb) (AID 2283013). The method, boiled down:
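Multiplexed TRANS reporter assay in HepG2; 24 h dosing; reporter mRNA by RT-PCR/CE fluorescence; gain-of-signal relative to DMSO.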

Results filed as inconclusive are left out. Active and inactive are the calls of the source. Rule for the calls: active = hit-call score of the fitted dose curve at least 0.9, where 1 is the maximum; inconclusive = response in the unintended direction; inactive = score below 0.9.

Chain of Retinoic acid receptor RXR-alpha (Homo sapiens) (P19793 whole entry, looked up, the tested form may be a part): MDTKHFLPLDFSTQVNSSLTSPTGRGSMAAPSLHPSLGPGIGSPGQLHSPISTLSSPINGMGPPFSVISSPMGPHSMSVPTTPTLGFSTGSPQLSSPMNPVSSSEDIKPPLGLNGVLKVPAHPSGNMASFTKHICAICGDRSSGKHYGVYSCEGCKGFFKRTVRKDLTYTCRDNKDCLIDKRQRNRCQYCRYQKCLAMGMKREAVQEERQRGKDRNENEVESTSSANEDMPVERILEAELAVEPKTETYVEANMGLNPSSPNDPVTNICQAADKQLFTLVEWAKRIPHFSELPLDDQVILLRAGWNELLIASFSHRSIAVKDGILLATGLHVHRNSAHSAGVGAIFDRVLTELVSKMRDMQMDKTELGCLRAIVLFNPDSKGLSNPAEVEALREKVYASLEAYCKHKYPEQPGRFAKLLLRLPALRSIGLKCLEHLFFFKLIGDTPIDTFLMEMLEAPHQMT
Chain of human RAR-related Orphan Receptor gamma (RORg), RORC (gene 6097) (P51449 whole entry, looked up, the tested form may be a part): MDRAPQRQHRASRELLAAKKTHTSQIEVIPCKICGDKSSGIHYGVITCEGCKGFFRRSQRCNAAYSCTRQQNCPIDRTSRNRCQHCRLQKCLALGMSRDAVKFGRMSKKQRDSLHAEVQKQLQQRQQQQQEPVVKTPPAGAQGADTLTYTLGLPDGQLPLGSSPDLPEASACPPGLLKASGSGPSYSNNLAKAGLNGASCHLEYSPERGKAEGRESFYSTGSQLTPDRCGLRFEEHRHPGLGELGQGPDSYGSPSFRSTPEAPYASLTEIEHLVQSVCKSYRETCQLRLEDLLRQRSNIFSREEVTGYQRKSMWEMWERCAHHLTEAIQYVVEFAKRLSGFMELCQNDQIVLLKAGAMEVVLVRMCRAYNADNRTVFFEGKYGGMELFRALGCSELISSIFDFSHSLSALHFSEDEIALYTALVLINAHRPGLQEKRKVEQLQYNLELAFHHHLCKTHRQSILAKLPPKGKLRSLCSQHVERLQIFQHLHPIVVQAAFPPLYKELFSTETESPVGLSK
Chain of Peroxisome proliferator-activated receptor gamma (Homo sapiens) (P37231 whole entry, looked up, the tested form may be a part): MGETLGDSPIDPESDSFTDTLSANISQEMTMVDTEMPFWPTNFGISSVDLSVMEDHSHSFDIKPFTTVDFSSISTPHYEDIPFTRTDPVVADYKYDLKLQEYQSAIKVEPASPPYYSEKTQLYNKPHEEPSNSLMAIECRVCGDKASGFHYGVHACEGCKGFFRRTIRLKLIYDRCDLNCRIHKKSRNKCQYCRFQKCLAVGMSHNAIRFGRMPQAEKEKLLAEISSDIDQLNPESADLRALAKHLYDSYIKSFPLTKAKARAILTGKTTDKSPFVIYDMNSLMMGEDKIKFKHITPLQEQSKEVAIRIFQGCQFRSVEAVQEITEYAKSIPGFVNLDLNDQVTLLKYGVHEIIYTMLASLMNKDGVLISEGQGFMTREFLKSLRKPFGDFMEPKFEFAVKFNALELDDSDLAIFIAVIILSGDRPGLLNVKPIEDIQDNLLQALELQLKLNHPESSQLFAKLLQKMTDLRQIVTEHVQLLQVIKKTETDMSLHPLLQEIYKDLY
Chain of human Thyroid Receptor alpha (THRa1), THRA (gene 7067) (P10827 whole entry, looked up, the tested form may be a part): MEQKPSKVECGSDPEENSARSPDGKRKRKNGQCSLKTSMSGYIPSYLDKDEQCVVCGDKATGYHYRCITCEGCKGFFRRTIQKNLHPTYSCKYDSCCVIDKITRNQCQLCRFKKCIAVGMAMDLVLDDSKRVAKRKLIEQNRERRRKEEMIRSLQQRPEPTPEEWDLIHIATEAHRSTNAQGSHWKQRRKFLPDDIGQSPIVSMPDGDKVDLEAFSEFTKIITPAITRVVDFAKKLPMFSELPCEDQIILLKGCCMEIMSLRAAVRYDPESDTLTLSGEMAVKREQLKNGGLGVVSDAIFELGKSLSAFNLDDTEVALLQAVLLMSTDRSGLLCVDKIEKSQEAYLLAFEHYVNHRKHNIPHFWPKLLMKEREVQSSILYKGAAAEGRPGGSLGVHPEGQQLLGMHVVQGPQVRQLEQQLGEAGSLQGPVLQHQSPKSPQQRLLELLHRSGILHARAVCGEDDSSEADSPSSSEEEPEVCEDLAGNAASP
Chain of Nuclear receptor subfamily 1 group I member 2 (Homo sapiens) (O75469 whole entry, looked up, the tested form may be a part): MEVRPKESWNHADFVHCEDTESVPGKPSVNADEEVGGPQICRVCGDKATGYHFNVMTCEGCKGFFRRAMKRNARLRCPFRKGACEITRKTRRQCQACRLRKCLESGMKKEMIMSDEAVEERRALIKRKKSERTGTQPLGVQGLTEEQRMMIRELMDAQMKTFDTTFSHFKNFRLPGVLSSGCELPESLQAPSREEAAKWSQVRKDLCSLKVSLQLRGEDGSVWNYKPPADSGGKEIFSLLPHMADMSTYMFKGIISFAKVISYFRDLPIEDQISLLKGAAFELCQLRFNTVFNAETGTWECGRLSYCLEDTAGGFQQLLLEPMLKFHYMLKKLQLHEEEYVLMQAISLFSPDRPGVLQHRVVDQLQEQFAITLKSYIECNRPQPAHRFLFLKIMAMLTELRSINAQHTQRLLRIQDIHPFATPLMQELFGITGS
Chain of human RAR-related Orphan Receptor beta (RORb), RORB (gene 6096) (Q92753 whole entry, looked up, the tested form may be a part): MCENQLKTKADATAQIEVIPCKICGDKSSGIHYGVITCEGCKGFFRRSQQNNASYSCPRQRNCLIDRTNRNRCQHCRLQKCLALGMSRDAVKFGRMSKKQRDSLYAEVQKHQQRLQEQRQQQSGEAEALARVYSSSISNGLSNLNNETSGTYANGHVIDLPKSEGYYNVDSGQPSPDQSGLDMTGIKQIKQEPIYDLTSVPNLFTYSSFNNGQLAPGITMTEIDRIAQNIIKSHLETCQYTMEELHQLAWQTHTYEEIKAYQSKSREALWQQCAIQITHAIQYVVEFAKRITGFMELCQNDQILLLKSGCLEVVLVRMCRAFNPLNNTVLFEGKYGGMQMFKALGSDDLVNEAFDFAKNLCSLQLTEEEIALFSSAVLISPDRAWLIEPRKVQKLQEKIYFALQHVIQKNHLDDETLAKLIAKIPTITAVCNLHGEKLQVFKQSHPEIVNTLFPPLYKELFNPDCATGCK
Chain of human Retinoid X Receptor beta (RXRb), RXRB (gene 6257) (P28702 whole entry, looked up): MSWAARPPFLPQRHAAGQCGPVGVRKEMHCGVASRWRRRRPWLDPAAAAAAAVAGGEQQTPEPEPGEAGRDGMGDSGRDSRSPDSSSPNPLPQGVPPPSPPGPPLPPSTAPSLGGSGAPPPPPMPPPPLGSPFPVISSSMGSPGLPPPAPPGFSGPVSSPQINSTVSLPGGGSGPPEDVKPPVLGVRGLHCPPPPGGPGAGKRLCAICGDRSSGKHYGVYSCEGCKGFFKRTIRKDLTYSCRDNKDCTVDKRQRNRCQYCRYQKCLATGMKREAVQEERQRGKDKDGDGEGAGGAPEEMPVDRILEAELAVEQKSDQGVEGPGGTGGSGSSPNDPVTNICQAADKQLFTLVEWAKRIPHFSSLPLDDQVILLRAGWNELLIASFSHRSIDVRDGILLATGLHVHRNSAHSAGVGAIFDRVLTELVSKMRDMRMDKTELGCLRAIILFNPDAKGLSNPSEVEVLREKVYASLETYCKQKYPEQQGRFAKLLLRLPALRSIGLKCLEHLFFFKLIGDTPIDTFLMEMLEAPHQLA

As for `CCCCOC(=O)C(C)OC(=O)CCC` (stereo unspecified), the compound was called inactive in assay [1], in assay [2], in assay [3] and in assay [4].

Regarding `CC(=O)c1ccc2ccccc2c1`, the call in assay [1], in assay [2], in assay [5], in assay [3], in assay [6] and in assay [7] was inactive. Moreover, in assay [4], the call was inactive.

Take `CN(C)C`: the call in assay [5] was inactive.

With `CCCC1CCC(=O)CC1`, the call in assay [3] was inactive.

Consider `Nc1ccn([C@H]2CC[C@@H](CO)O2)c(=O)n1`, for which the outcome in assay [2], in assay [3], in assay [6] and in assay [4] was inactive.

For `CC(=O)c1cccnc1`, in assay [4], the result was inactive.

For orientation: AC50 means the midpoint of the concentration-response curve, whichever way the signal moves. On to `CCCCCCCCCCCCN1CCOCC1`, for which the outcome in assay [1], in assay [2], in assay [6] and in assay [4] was inactive. The AC50 in assay [7] was 42.8 µM (active).

Regarding `CC(O)COCC(C)O` (stereo unspecified), the result in assay [2], in assay [3] and in assay [6] was inactive.

Values taken from PubChem BioAssay (EPA / NIEHS).
